This is part of a sample that, as a whole, favours compounds with a hit. Of some 83,000 tested, about 20% had one in any assay.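 Note: values are percent growth. 100 is the growth of untreated cells, values between 100 and 0 indicate rising inhibition; between -100 and 0 indicates cell death.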 Active and inactive are the calls of the source. Rule for the calls: active = growth percent below 10; inactive = the rest.
What was measured:
Assay in all cases: NCI-60 one-dose screen, 48 h (100 = growth as untreated, 0 = no growth, -100 = all killed)
Conditions in all cases: 10 µM unless noted
SR leukemia = system: SR leukemia
RPMI-8226 leukemia = system: RPMI-8226 leukemia
OVCAR-8 ovarian = system: OVCAR-8 ovarian
OVCAR-5 ovarian = system: OVCAR-5 ovarian
OVCAR-4 ovarian = system: OVCAR-4 ovarian
SK-OV-3 ovarian = system: SK-OV-3 ovarian
IGROV1 ovarian = system: IGROV1 ovarian
OVCAR-3 ovarian = system: OVCAR-3 ovarian
HS 578T breast = system: HS 578T breast
NCI/ADR-RES ovarian = system: NCI/ADR-RES ovarian
T-47D breast = system: T-47D breast
BT-549 breast = system: BT-549 breast
MDA-MB-435 melanoma = system: MDA-MB-435 melanoma
SW-620 colon = system: SW-620 colon
MCF7 breast = system: MCF7 breast
HCT-116 colon = system: HCT-116 colon
HCC-2998 colon = system: HCC-2998 colon
KM12 colon = system: KM12 colon

Measured: growth

O=C1/C(=C/c2ccc(Cl)cc2)CN(C(=O)CCN2CCC(=NO)CC2)C/C1=C\c1ccc(Cl)cc1
active: SR leukemia -5.09% | RPMI-8226 leukemia -34.1% | OVCAR-8 ovarian -89.8% | OVCAR-5 ovarian -63.6% | OVCAR-4 ovarian -78.6% | SK-OV-3 ovarian -38.2% | IGROV1 ovarian -67.2% | OVCAR-3 ovarian -97.5% | HS 578T breast -20.3% | NCI/ADR-RES ovarian 1.6% | T-47D breast -37.2% | BT-549 breast -88% | MDA-MB-435 melanoma -94.7% | SW-620 colon -61.1% | MCF7 breast -53.3% | HCT-116 colon -48% | HCC-2998 colon -76.1% | KM12 colon -86.1%

CCOC(=O)NNC(=S)Nc1ccccc1
inactive: SR leukemia 110% | RPMI-8226 leukemia 105% | OVCAR-8 ovarian 102% | OVCAR-5 ovarian 116% | OVCAR-4 ovarian 100% | SK-OV-3 ovarian 111% | IGROV1 ovarian 107% | OVCAR-3 ovarian 116% | HS 578T breast 103% | NCI/ADR-RES ovarian 106% | T-47D breast 113% | BT-549 breast 103% | MDA-MB-435 melanoma 94.9% | SW-620 colon 110% | MCF7 breast 100% | HCT-116 colon 104% | HCC-2998 colon 117% | KM12 colon 106%

Cc1ccc(S(=O)(=O)/C(=C\c2ccc(Cl)cc2)C(=O)c2ccccc2)cc1
inactive: SR leukemia 105% | RPMI-8226 leukemia 103% | OVCAR-8 ovarian 107% | OVCAR-5 ovarian 114% | OVCAR-4 ovarian 107% | SK-OV-3 ovarian 96.9% | IGROV1 ovarian 109% | OVCAR-3 ovarian 119% | HS 578T breast 119% | NCI/ADR-RES ovarian 104% | T-47D breast 95.3% | BT-549 breast 102% | MDA-MB-435 melanoma 88.7% | SW-620 colon 106% | MCF7 breast 82.3% | HCT-116 colon 106% | HCC-2998 colon 107% | KM12 colon 111%

COc1ccc(/C=C\c2cc(OC)c(OC)c(OC)c2)cc1OC(=O)c1cccc(Cn2cc(CCOC(=O)c3cccc(Cn4nnc5c4C(=O)c4ccccc4C5=O)c3)nn2)c1
inactive: SR leukemia 12.5% | RPMI-8226 leukemia 12.4% | OVCAR-8 ovarian 16% | OVCAR-5 ovarian 28.8% | OVCAR-4 ovarian 31.6% | SK-OV-3 ovarian 41.7% | IGROV1 ovarian 16.1% | NCI/ADR-RES ovarian 11.5% | T-47D breast 67.6% | BT-549 breast 27% | SW-620 colon 27.8% | HCC-2998 colon 17.6%
active: OVCAR-3 ovarian -10.1% | HS 578T breast 5.15% | MDA-MB-435 melanoma -36.3% | MCF7 breast 8.36% | HCT-116 colon 6.52% | KM12 colon 9.04%

S=C(S)NCCc1c[nH]c2ccccc12
inactive: SR leukemia 94.9% | RPMI-8226 leukemia 92.4% | OVCAR-8 ovarian 95.9% | OVCAR-5 ovarian 102% | OVCAR-4 ovarian 111% | SK-OV-3 ovarian 121% | IGROV1 ovarian 81.9% | OVCAR-3 ovarian 101% | HS 578T breast 99.5% | NCI/ADR-RES ovarian 101% | T-47D breast 88% | BT-549 breast 92.6% | MDA-MB-435 melanoma 103% | SW-620 colon 101% | MCF7 breast 94.4% | HCT-116 colon 96.1% | HCC-2998 colon 115% | KM12 colon 96.7%

C=C(C)[C@@H]1CC[C@]2(C(=O)N3CCNCC3)CC[C@]3(C)[C@H](CC[C@@H]4[C@@]5(C)C/C(=C/c6ccncc6)C(=O)C(C)(C)[C@@H]5CC[C@]43C)[C@@H]12
inactive: SR leukemia 106% | RPMI-8226 leukemia 98.2% | OVCAR-8 ovarian 98.2% | OVCAR-5 ovarian 105% | OVCAR-4 ovarian 98.9% | SK-OV-3 ovarian 107% | IGROV1 ovarian 103% | OVCAR-3 ovarian 116% | HS 578T breast 98.4% | NCI/ADR-RES ovarian 109% | T-47D breast 102% | BT-549 breast 105% | MDA-MB-435 melanoma 105% | SW-620 colon 109% | MCF7 breast 79.7% | HCT-116 colon 102% | HCC-2998 colon 109% | KM12 colon 109%

O=C1NN(C(=O)c2ccc(Cl)cc2)C(c2ccccc2)=N/C1=C\c1ccc(F)cc1
inactive: SR leukemia 80.2% | RPMI-8226 leukemia 60.3% | OVCAR-8 ovarian 86.6% | OVCAR-5 ovarian 88.8% | OVCAR-4 ovarian 99.1% | SK-OV-3 ovarian 97.4% | IGROV1 ovarian 87.6% | OVCAR-3 ovarian 98.7% | HS 578T breast 95.2% | NCI/ADR-RES ovarian 66.7% | T-47D breast 80.7% | BT-549 breast 78.9% | MDA-MB-435 melanoma 91.5% | SW-620 colon 42.5% | MCF7 breast 98.2% | HCT-116 colon 62.9% | HCC-2998 colon 95.3% | KM12 colon 59.1%

CC(C)(C)OC(=O)NC(CSCc1ccccc1)C(=O)ON1C(=O)CCC1=O (stereo not given)
inactive: SR leukemia 78.4% | RPMI-8226 leukemia 97.5% | OVCAR-8 ovarian 104% | OVCAR-5 ovarian 106% | OVCAR-4 ovarian 121% | SK-OV-3 ovarian 104% | IGROV1 ovarian 114% | OVCAR-3 ovarian 107% | HS 578T breast 115% | NCI/ADR-RES ovarian 103% | T-47D breast 93.9% | BT-549 breast 117% | MDA-MB-435 melanoma 109% | SW-620 colon 105% | MCF7 breast 98.4% | HCT-116 colon 92.5% | HCC-2998 colon 101% | KM12 colon 109%

CCOC(=O)C1C(=O)C=C(c2ccc(OC)cc2)CC1c1sc(N(C)Cc2ccccc2)nc1Cl (stereo not given)
inactive: SR leukemia 81% | RPMI-8226 leukemia 63.9% | OVCAR-8 ovarian 80.9% | OVCAR-5 ovarian 86.2% | OVCAR-4 ovarian 78.2% | SK-OV-3 ovarian 90% | IGROV1 ovarian 104% | OVCAR-3 ovarian 87.5% | HS 578T breast 49.2% | NCI/ADR-RES ovarian 88.2% | T-47D breast 64.2% | BT-549 breast 94.4% | MDA-MB-435 melanoma 85.1% | SW-620 colon 82.9% | MCF7 breast 83.5% | HCT-116 colon 71.9% | HCC-2998 colon 98.9% | KM12 colon 81.4%

COc1ccc(-c2nc(/C=C3/C(=O)Nc4ccc(F)cc43)c3ccccn23)cc1
inactive: SR leukemia 79.1% | RPMI-8226 leukemia 93.3% | OVCAR-8 ovarian 98.5% | OVCAR-5 ovarian 133% | OVCAR-4 ovarian 101% | SK-OV-3 ovarian 117% | IGROV1 ovarian 87.4% | OVCAR-3 ovarian 114% | HS 578T breast 118% | NCI/ADR-RES ovarian 111% | T-47D breast 100% | BT-549 breast 104% | MDA-MB-435 melanoma 113% | SW-620 colon 87.7% | MCF7 breast 48.7% | HCT-116 colon 62% | HCC-2998 colon 104% | KM12 colon 102%

O=C(Nc1ccncc1)C(=O)c1cn(S(=O)(=O)c2ccccc2F)c2ccccc12
inactive: SR leukemia 16.4% | OVCAR-8 ovarian 35.2% | OVCAR-5 ovarian 69.3% | OVCAR-4 ovarian 57.1% | SK-OV-3 ovarian 87.5% | IGROV1 ovarian 52% | HS 578T breast 12.1% | T-47D breast 41.8% | BT-549 breast 39.1% | SW-620 colon 15.6% | MCF7 breast 21.5% | HCT-116 colon 20.4% | HCC-2998 colon 57.2% | KM12 colon 19.2%
active: RPMI-8226 leukemia 9.83% | OVCAR-3 ovarian -27.1% | NCI/ADR-RES ovarian -17.7% | MDA-MB-435 melanoma 3.81%

C=C(C)[C@@H]1C[C@@H]2Cc3ccc(Cl)c(C)c3N1O2
inactive: SR leukemia 80.2% | RPMI-8226 leukemia 78.6% | OVCAR-8 ovarian 107% | OVCAR-5 ovarian 79.5% | OVCAR-4 ovarian 91.7% | SK-OV-3 ovarian 99.6% | IGROV1 ovarian 111% | OVCAR-3 ovarian 105% | HS 578T breast 97% | NCI/ADR-RES ovarian 94.2% | T-47D breast 89.1% | BT-549 breast 101% | MDA-MB-435 melanoma 94.4% | SW-620 colon 106% | MCF7 breast 107% | HCT-116 colon 95.9% | HCC-2998 colon 90.5% | KM12 colon 104%

O=c1[nH]c(Nc2ccc(S(=O)(=O)O)cc2)nc2nc(Nc3ccc(NC(=S)Nc4ccccc4)cc3)nc(-c3ccc(O)cc3O)c12
inactive: SR leukemia 61.7% | RPMI-8226 leukemia 82.6% | OVCAR-8 ovarian 55.5% | OVCAR-5 ovarian 116% | OVCAR-4 ovarian 107% | SK-OV-3 ovarian 114% | IGROV1 ovarian 61.7% | OVCAR-3 ovarian 119% | HS 578T breast 102% | NCI/ADR-RES ovarian 109% | T-47D breast 90.7% | BT-549 breast 152% | MDA-MB-435 melanoma 111% | SW-620 colon 107% | MCF7 breast 107% | HCT-116 colon 109% | HCC-2998 colon 112% | KM12 colon 95.2%

CCN(CC)c1ccc(N=O)cc1
inactive: SR leukemia 26.5% | RPMI-8226 leukemia 91.3% | OVCAR-8 ovarian 55.4% | OVCAR-5 ovarian 103% | OVCAR-4 ovarian 66.7% | SK-OV-3 ovarian 96% | IGROV1 ovarian 15% | OVCAR-3 ovarian 28.5% | HS 578T breast 93% | NCI/ADR-RES ovarian 52% | T-47D breast 44.9% | BT-549 breast 79.7% | MDA-MB-435 melanoma 66.9% | HCT-116 colon 37.9% | HCC-2998 colon 86.5% | KM12 colon 40.3%
active: SW-620 colon -61.1%

COc1ccc(Cn2cc3c(c2-c2cc(OC)c(OC)c(OC)c2)CCc2cnoc2-3)cc1
active: SK-OV-3 ovarian -0.435% | IGROV1 ovarian 7.18% | OVCAR-3 ovarian -5.4% | MDA-MB-435 melanoma -37.3% | HCC-2998 colon 1.48%
inactive: SR leukemia 13.1% | RPMI-8226 leukemia 23.4% | OVCAR-8 ovarian 34.6% | OVCAR-5 ovarian 47.7% | OVCAR-4 ovarian 22.6% | HS 578T breast 15.9% | NCI/ADR-RES ovarian 20.1% | T-47D breast 41.2% | BT-549 breast 41.6% | SW-620 colon 29.8% | HCT-116 colon 13%

CC(C)(C)OC(=O)NCCc1ccc(N=C=S)cc1
inactive: SR leukemia 22.5% | OVCAR-8 ovarian 86% | OVCAR-5 ovarian 82.7% | OVCAR-4 ovarian 76.9% | SK-OV-3 ovarian 97.1% | IGROV1 ovarian 71.8% | OVCAR-3 ovarian 72.7% | HS 578T breast 92.3% | NCI/ADR-RES ovarian 75.6% | T-47D breast 41.5% | BT-549 breast 62.3% | MDA-MB-435 melanoma 71.3% | SW-620 colon 71.4% | HCT-116 colon 65.5% | HCC-2998 colon 89.9% | KM12 colon 60.8%
active: RPMI-8226 leukemia 9.22%

COc1cc2c(cc1OCCCCCn1c3ccccc3c3ccccc31)N=C[C@@H]1CCCN1C2=O
active: SR leukemia -54.5% | RPMI-8226 leukemia -39.2% | OVCAR-8 ovarian -30.6% | OVCAR-5 ovarian -50% | OVCAR-4 ovarian -7.21% | SK-OV-3 ovarian -47.4% | IGROV1 ovarian -68.9% | OVCAR-3 ovarian -80.5% | HS 578T breast -63.4% | NCI/ADR-RES ovarian -6.33% | T-47D breast -34.1% | BT-549 breast -61.6% | MDA-MB-435 melanoma -99.2% | MCF7 breast -30.9% | HCT-116 colon -75.8% | HCC-2998 colon -94.8%

Source: PubChem BioAssay (NCI)
